This is part of a sample that, as a whole, favours compounds with a hit. Of some 83,000 tested, about 20% had one in any assay.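 Cell lines were cultured in 96-well plates, exposed to a single compound concentration, and assessed for percent growth 48 hours later.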 Unmarked numbers belong to inactive results. Activity calls are given as the source filed them. Rule for the calls: active = growth percent below 10; inactive = the rest.

The test system of the test is HL-60(TB) leukemia. Kind of test: NCI-60 one-dose screen, 48 h (100 = growth as untreated, 0 = no growth, -100 = all killed). Conditions: 10 µM unless noted.
As to `O=[N+]([O-])c1ccc(S(=O)(=O)N2CCN(c3ccnc4cc(Cl)ccc34)CC2)c([N+](=O)[O-])c1`, the growth is 75.7%. For the compound `COc1cc(Nc2cc(C)nc(N3CCN(c4ccnc5cc(Cl)ccc45)CC3)n2)cc(OC)c1`, the growth was -6.44% (active). With `Clc1cccc(Nc2ncnc3ccc(-c4cncc(-n5cnnn5)c4)cc23)c1` the figure was 86.6%; with `COc1cc(-c2csc(NC(=O)Nc3ccc(C(F)(F)F)cc3)n2)cc(OC)c1OC`, -13.8% (active); with `CCN(CC)CCOC(=O)c1cc(OCc2ccccc2)c(OCc2ccccc2)c(OCc2ccccc2)c1`, 59.6%.

`COc1ccc(S(=O)(=O)n2ccc(-c3ccc4c(c3)CCC(C)(C)O4)n2)cc1OC`: the growth was 94.7%. Take `COc1cc(/C(Cl)=C/C=C/C(=O)c2c(C)[n+]([O-])c3ccc(Cl)cc3[n+]2[O-])cc(OC)c1OC`: the growth was 11.9%. With `COc1c2ccccc2c(OC)c2[nH]c(=O)ccc12` the figure was 71.5%. In the case of `COc1ccc(C2CC(c3ccccc3)=NN2c2nc(C)c(C(C)=O)s2)cc1` (stereo not given) it was 101%; in that of `O=C1/C(=C/c2ccc3c(c2)OCO3)SC(=S)N1C1c2ccccc2Oc2ccccc21`, 86.1%.

On to `CON1CCC[C@]2(C)[C@H]3CC[C@@H]4[C@H]5[C@@H](O)C(C)(C)CC[C@]5(CO)CC[C@@]4(C)[C@]3(C)CC[C@H]2C1(C)C`, for which the growth is 91.5%. With `CC(=O)n1c2ccccc2c2ccccc21` the figure was 104%. In the case of `C#C[C@]1(O)CC[C@H]2[C@@H]3CC=C4c5sc(N=C(N)N)nc5CC[C@]4(C)[C@H]3CC[C@@]21C` it was -44.8% (active). `CCOC(=O)/C=C(/C)Sc1cc(O)c2ccccc2c1O`: the growth was 20.5%. In the case of `Cc1cnc(C(=O)Nc2nc3ccc(S(=O)(=O)Nc4ccc(C(C)(C)C)cc4)cc3[nH]2)cn1` it was -18.2% (active); in that of `O=C(Cn1nnc([N+](=O)[O-])n1)c1ccccc1`, 38%; in that of `O=C(CN1C(=O)S/C(=C\C(Cl)=C\c2ccccc2)C1=O)NCCCn1ccnc1`, -4.78% (active). For `CC(C)(C)c1nn(-c2ccccc2)c2c1COCN2Cc1ccc(Cl)cc1`, the growth was 43.5%.

As to `CCCCCCCCCCCCc1ccc(C(=O)/C=C/C(=O)O)cc1`, the growth was 26.6%.

As for `CCCN1CN2C(=O)N3CN(CCC)CN4C(=S)N(C1)C2C34` (stereo not given), the growth is 95%. In the case of `CSc1nc2c(c(=O)[nH]1)C(c1ccc(C)cc1)C=C(C(=O)O)N2` (stereo not given) it was 114%. As to `N#Cc1c2c([nH]c(=O)c1C(N)=O)CCCCC2`, the growth is 104%. With `O=c1oc2ccc(Br)cc2c(=O)n1-c1ccc(F)cc1F`, the growth is -1.95% (active).

Take `O=C(NS(=O)(=O)c1ccccc1)n1cc(-c2ccncc2)c(-c2ccc(Cl)c(O)c2)n1`: the growth is 94%. With `COc1cc(Nc2ncnc(Nc3ccc4c(n3)NC(=O)C(C)(C)O4)n2)cc(OC)c1OC` the figure was 46.8%; with `CSc1nc(-c2cccs2)c2c(N)[nH]nc2n1`, 85.3%; with `CC(=O)Nc1cc(F)cc(C(F)(F)F)c1Cl`, 100%. In the case of `O=C(CCC(=O)OC1CCCC1)OC1CCCC1` it was 103%. With `CC1(C)CC[C@]2(C(=O)N[C@H](CO)Cc3ccccc3)CC[C@]3(C)C(=CC[C@@H]4[C@@]5(C)CCCNC(C)(C)[C@@H]5CC[C@]43C)[C@@H]2C1`, the growth is 31.2%.

In the case of `COC(=O)C1(C)COP(=O)(NC23CC4CC(CC(C4)C2)C3)OC1` (stereo not given), the growth is 119%.

Consider `COc1cc(-c2nc(SCCC(C)C)nc(Nc3ccccc3)c2C#N)cc(OC)c1OC`, for which the growth was 83.9%. With `Cc1cc(=O)n(C(=S)Nc2ccc(Cl)cc2)c2cc(O)ccc12` the figure was 111%; with `N#C/C(=C\c1ccc([N+](=O)[O-])cc1)n1nnc2cc(F)c(F)cc21`, -27% (active); with `CCc1ccc(CCC(=O)Nc2ncc(Cc3ccc(Cl)cc3)s2)o1`, -39.6% (active).

On to `Cc1ccc(-c2cnc3sc(C(=O)NCCc4ccccc4)c(C)n23)cc1`, for which the growth was 97.9%. On to `CC(O)CNC(Cc1ccccc1)c1ccc2c(c1)OCO2` (stereo not given), for which the growth is 96.3%. Regarding `O=C(O)COc1ccccc1F`, the growth was 104%. With `O=C(Cn1c[n+](CC(=O)c2ccc([N+](=O)[O-])cc2)c2ccccc21)Nc1cccc2cccnc12` the figure was 61.9%; with `Cc1ccc(-c2csc(NC(=O)CSc3nc(-c4ccccc4)cc(=O)[nH]3)n2)cc1`, 49.4%; with `O=C(NCCNc1nccc(-c2c(-c3cccc(O)c3)nc3sccn23)n1)c1ccccc1`, 93.3%.

The values are drawn from PubChem BioAssay (NCI).
